Source: PubChem
In the library only some 19% were active in any assay of this set; here they are far more common.
Marburg entry inh – blocks Marburg virus binding to or entry into cells. Marburg virus pseudotyped entry inhibition, cell reporter. hit rate 1.8% among 300,000. AID 540276. Potency, µM (titrated, usually from 37.8 µM), for inactives: top-dose activity change, negative = inhibition, hits mostly inhibitors; calls by dose curve; tested in HEK293 cells; further: potency means the concentration at half of the fitted maximal effect; on the % scale 0 is the no-effect control and ±100 the full control effect
Shiga inhibitor – blocks Shiga toxin action in Vero cells; Vero cells, Shiga toxin protein synthesis inhibition reporter; inhibition, % at 38.7 µM; hit rate 9.2% among 290,000; AID 2315; in the data active means inhibition mostly above about 28%, no sharp cut-off; inactive means mostly below about 43%; further: 0% is about no effect
Pf growth 48h – inhibits P. falciparum growth in the first generation, 48 h; P. falciparum luciferase growth in erythrocytes, 48 h; Potency, µM (top dose mostly 28.7 µM), without a hit: top-dose activity change, negative = inhibition, hits mostly inhibitors; hit rate 5.9% among 310,000; further: potency means the concentration at half of the fitted maximal effect; on the % scale 0 is the no-effect control and ±100 the full control effect
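Growth was read as firefly luciferase luminescence after a 48 h, 37 C, 5% CO2 exposure of compounds to reporter-bearing P. falciparum cultures (0.1% parasitemia, 2% hematocrit final) in Albumax-supplemented RPMI 1640.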
Pf growth 96h – inhibits malaria parasite growth, 96 h; P. falciparum luciferase reporter growth, 96 h; Potency, µM (doses to about 28.7 µM), without a hit: at the top dose activity change, negative = inhibition, actives largely listed as inhibitors; hit rate 6.9% among 320,000; further: potency means the concentration at half of the fitted maximal effect; on the % scale 0 is the no-effect control and ±100 the full control effect
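96 h incubation, 37 C, 5% CO2, of luciferase-reporter P. falciparum-infected RBCs (2% hematocrit, 0.05% parasitemia final) with test compounds; endpoint luminescence.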
CHX counter – counter-screen for Shiga toxin inhibitors: cycloheximide protein synthesis inhibition; hit rate 12% among 300,000; max response, %; AID 2314; cell reporter, cycloheximide protein synthesis inhibition counterscreen; in the data active means max response mostly above about 13%, no sharp cut-off; inactive means mostly below about 14%; further: read at 38.3 µM for the half of the compounds with a filed dose; 0% is about no effect
LASV entry inh – blocks Lassa virus binding to or entry into cells; Potency, µM (series often up to 37.9 µM), inactives show top-dose activity change, negative = inhibition, most hits filed as inhibitors; Lassa virus pseudotype entry inhibition, cell reporter; hit rate 1.2% among 300,000; AID 540256; calls by dose curve; tested in HEK293 cells; further: potency means the concentration at half of the fitted maximal effect; on the % scale 0 is the no-effect control and ±100 the full control effect; nearly all actives have a fitted effect of over 50% in size
* = called active by the depositor; ? = inconclusive; . = no result given; [ ] = dose if it differs, or a comment. Unless noted, the call rests on the fitted dose curve; in most records, active means well fitted inhibition curve with a large enough effect; inconclusive means small, poorly fitted or top-dose-only effect, or another doubt; inactive means no such curve, though single readings can be large or run the other way.

SMILES	Marburg entry inh	Shiga inhibitor	Pf growth 48h	Pf growth 96h	CHX counter	LASV entry inh
Cc1ccc(NC(=O)c2cc(-c3cccs3)on2)cc1C	?	170*	456%	?	57*	?
O=C(Nc1cccc2nsnc12)c1ccc(-c2cccc(Cl)c2)o1	3%	3	19%	15%	-1	6%
CCCCn1c(=O)[nH]c(=O)c2c1nc(-c1ccc(OC)c(Br)c1)n2CC(C)C	?	2	?	2.1µM*	1	?
C=CCNc1nc(N2CCOCC2)nc(N2CCOCC2)n1	5%	13	-14%	13µM*	6	8%
CCCOc1ccc(/C=N/NC(=O)CSc2ccccn2)cc1OC	?	85*	38%	81%	36*	8%[46.1 µM]
C/C(Cc1ccccc1)=N\NC(=O)c1ccccn1	.	89*	93%	25%	53*	.
O=C(NC(Cc1ccc(O)cc1)C(=O)O)c1ccc2c(c1)OCO2 (stereo not drawn)	.	.	7%	6%	.	.
CCc1nnc(SCC(=O)N2CCCc3ccccc32)nc1CC	1%	-8	?	32%	1	-17%
CC1(C)C2CCC(C2)C1(C)NC(=O)CNCC1CCCCC1 (stereo not drawn)	8.9µM*	2	-27%	22%	-2	-13%[46.1 µM]
COC(=O)c1cc(S(=O)(=O)n2nc(C)cc2C)c(Cl)cc1Cl	22%	-10	14%	-7%	1	5%
O=C(CN1C(=O)NC(c2ccccc2)(c2ccccc2)C1=O)N1CCN(c2ccccc2F)CC1	.	.	13µM*	?	.	.
O=c1[nH]c2cc3c(cc2cc1CN(Cc1ccccc1)Cc1nnnn1Cc1ccco1)OCCO3	-38%	48	?	.	3	?
CCc1cc(=O)[nH]c(SCc2nc(-c3ccccc3C)no2)n1	.	.	.	.	.	-3%[46.1 µM]
COc1cccc(-c2ccc(=O)n(CC(=O)Nc3cc4c(cc3NC(C)=O)OCCO4)n2)c1	9%	6	?	2%	-2	7%
COc1cc(/C=C2/SC(=O)N(Cc3ccccc3Cl)C2=O)ccc1OCc1ccncc1	-1%	6	?	?	-2	2%
O=C(O)c1ccc(Cn2cc(/C=C\[N+](=O)[O-])c3ccccc32)o1	.	-3	-20%	87%	-6	.
COc1cc(OC)c(CN2CCCCCCC2)cc1Br	-14%	-4	.	13µM*	1	1%
Cc1cc(C)cc(NC(=O)c2cccc(N3C(=O)C4C5C=CC(C5)C4C3=O)c2)c1 (stereo not drawn)	?	40	?	4.7µM*	-2	-6%[46.1 µM]
Cc1cc(C)c2c(c1)-c1c(ssc1=S)C(C)(C)N2C(=O)CN1C(=O)c2ccccc2C1=O	4µM*	12	-113%	?	4	-7%
O=C(Nc1ccccc1F)Nc1ccccc1OC(F)F	10%	31	27%	31%	25*	-11%
CC1CCCCN1S(=O)(=O)c1ccc(C(=O)Nc2nnc(C3CC3)o2)cc1 (stereo not drawn)	2%[46.1 µM]	-10	?	12µM*	-1	?
Cc1cccc(N2C(=O)NC(=O)/C(=C\C=C\c3ccco3)C2=O)c1	.	42	6%	34%	20*	.
CCc1ccc2c(c1)C(c1ccc(N3CCOCC3)cc1)=NNC(c1ccncc1)=N2	?	-34	?	-6%	1	-20%[46.1 µM]
CC(C)NC(=S)NC(=O)c1ccc(-c2ccccc2)cc1	?	26*	?	22%	11	-3%
COc1ccc(CC(=O)N/N=C(\C)CC(=O)Nc2ccc(N(C)C)cc2)cc1	2%[46.1 µM]	15	?	-19%	-2	-21%[46.1 µM]
SMILES	Marburg entry inh	Shiga inhibitor	Pf growth 48h	Pf growth 96h	CHX counter	LASV entry inh
Cc1ccccc1NC(=O)C1CCCN(c2ncnc3onc(-c4ccc(F)cc4)c23)C1 (stereo not drawn)	.	14	9.3µM*	20%	-4	.
O=C(Nc1ccc(Cl)cc1-c1nc2ccccc2s1)c1ccco1	-22%	79*	37%	?	13	3%
COc1ccc(NC(=O)CN(C)Cc2cccs2)cc1Cl	?	21	?	-28%	12	?
CC(=O)c1ccc(N2CCN(C(=O)c3noc4c3CSc3ccccc3-4)CC2)cc1	.	13	30%	0%	17*	.
CC1CCCCC1NC(=O)c1ccc(S(=O)(=O)N2CCN(C)CC2)cc1 (stereo not drawn)	.	-6	-4%	?	-2	.
CCOc1ccc(C(=O)N2CCCCCC2)cc1	?	11	?	490%	1	10%
